# Inconclusive results are not listed. A call without a number means that no potency is given here. Active and inactive are the calls of the source. Calls follow the shape of the dose curve; as a rule, active = well fitted inhibition curve with a large enough effect; inconclusive = small, poorly fitted or top-dose-only effect; inactive = flat fitted curve, though single readings scatter.
# Test: CHOP2 Reporter Counterscreen Assay for Inhibitors of Ubiquitin-specific Protease USP2a;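 also: activated enterokinase alone at 50 pM in a cell-free format rather than USP2a or CHOP2; nearly all actives have a fitted effect of over 55% in size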
# Conditions: purified enterokinase, fluorogenic substrate, 485/531 nm; series mostly up to 38.3 µM
# In short: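 Cell-free counterscreen with pre-activated enterokinase alone (50 pM final) in 20mM Tris-HCl pH 8.0, 2mM CaCl2, 2mM beta-mercaptoethanol, 0.05% CHAPS; compound preincubation 30 min RT, reporter substrate 25nM final, fluorescence read after 10 min (Ex 485/Em 531).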
# Potency is read from the fitted curve at half-maximal effect.
row,SMILES,Potency
1,CC(=O)COc1ccc2c(-c3ccccc3)cc(=O)oc2c1,inactive
2,O=C(Nc1ccc(Nc2ccncc2)cc1)c1ccc(Nc2ccnc3ccc([N+](=O)[O-])cc23)cc1,3.55 µM (active)
3,C#CCOCCOCCOCCNc1nc(N2CCN(C(=O)CCCCCCCCCCNC(=O)Cn3cc(CCCCCN)nn3)CC2)nc(N2CCN(C(=O)CCCCCCCCCCNC(=O)[C@H](CO)n3cc(CCCCCN)nn3)CC2)n1,11.2 µM (active)
4,CCCNC(=O)CS(=O)Cc1nc(-c2ccccc2C)oc1C (stereo not given),inactive
5,CCCCC1NC(C(=O)O)CS1 (stereo not given),inactive
6,Nc1ccccc1S(=O)(=O)NC1=NCCCCC1,inactive
7,C#CCOCCOCCOCCNc1nc(N2CCN(C(=O)CCCCCCCCCCNC(=O)[C@H]([C@@H](C)CC)n3cc(CCCCCN)nn3)CC2)nc(N2CCN(C(=O)CCCCCCCCCCNC(=O)[C@H](CCCCN)n3cc(CCCC(=O)O)nn3)CC2)n1,7.94 µM (active)
8,Cc1nc2cc3ccccc3cc2c(=O)[nH]1,inactive
9,COc1ccccc1N1C(=O)CC(N2CCc3ccccc32)C1=O (stereo not given),inactive
10,O=C(c1ccccc1N(Cc1ccccc1)S(=O)(=O)c1ccccc1)N1CCOCC1,inactive
11,COc1cc(/C=C/c2cc[n+](C)cc2)ccc1OCC(=O)Nc1ccc(Cl)c(Cl)c1,11.2 µM (active)
12,C/C(CC(=O)N1CCCC1)=N\NC(=O)c1cc2ccccc2cc1O,inactive
13,COc1ccc(-n2c(O)c(/C=N/n3cnnc3)c3ccccc3c2=O)cc1,inactive
14,CCNc1sc(C(=O)c2cccs2)c(N)c1-c1nc2ccccc2s1,inactive
15,CN(C)CCOCCP(=O)(c1ccccc1)c1ccccc1,inactive
16,COC(=O)N/N=C\c1cc(Br)ccc1OCc1ccccc1,inactive
17,CC1CCN(c2ccc3c(c2)S(=O)(=O)c2cccc(C(=O)NC4CC4)c2C3=O)CC1,inactive
18,CCN(CC(=O)Nc1ccc(NC(C)=O)cc1)C(=O)c1ccc(N2CCC(C)CC2)c([N+](=O)[O-])c1,inactive
19,C[C@H](CO)N1C[C@H](C)[C@@H](CN(C)S(=O)(=O)c2cn(C)cn2)Oc2ccc(NC(=O)Cn3cnnn3)cc2C1=O,inactive
20,CCc1nnc(NC(=O)CSc2nccn2-c2cccc(C)c2)s1,inactive

row,SMILES,Potency
1,CC(=O)c1ccc(Nc2ncnc3c2oc2ccccc23)cc1,inactive
2,COc1ccc(NC(=O)c2cc(-c3ccco3)nc3ccccc23)cc1S(=O)(=O)N1CCOCC1,5.62 µM (active)
3,COc1ccc(S(=O)(=O)NCCSCc2ccco2)cc1OC,10 µM (active)
4,COc1ccc2cc(CN(C(=O)Nc3ccccc3)C3CCCC3)c(=O)[nH]c2c1,inactive
5,Cc1noc(C)c1NC(=O)Nc1ccc2c(c1)C(=O)N([C@H](C)CO)C[C@H](C)[C@@H](CN(C)S(=O)(=O)c1ccccc1)O2,inactive
6,Cc1ccc(/C=C2/SC(=S)N(c3ccc(S(=O)(=O)Nc4nccs4)cc3)C2=O)cc1,12.6 µM (active)
7,OCCN(Cc1ccccc1)c1ncnc2sccc12,inactive
8,COc1cc2c(C(=O)N3CCN(c4cccc(Cl)c4)CC3)cn(CC(C)C)c(=O)c2cc1OC,inactive
9,CCOc1ccccc1C(=O)N[C@H](C(=O)Nc1ccc(OC)c(S(=O)(=O)N2CCOCC2)c1)C(C)C,inactive
10,N#Cc1c(Nc2ccc(Cl)cc2)s[nH]c1=O,inactive
11,c1ccc(-c2nc3nc4ccccc4nc3n2Cc2ccco2)cc1,inactive
12,COc1ccc(-c2nc(C#N)c(NCC3CCCO3)o2)cc1OC (stereo not given),inactive
13,COc1ccc2[nH]c(=O)c(CN(C3CCCCC3)C(c3nnnn3Cc3ccco3)C(C)C)cc2c1 (stereo not given),10 µM (active)
14,Cc1ccc2nc(NCCCNC(=O)c3cnccn3)c(C#N)cc2c1,inactive
15,O=C(Nc1ccc(N2CCCC2)cc1)c1ccc(Br)cc1,5.01 µM (active)
16,COc1ccc(-c2csc(N3CCN(C(=O)c4ccco4)CC3)n2)cc1,inactive
17,O=C(c1ccc([N+](=O)[O-])cc1)N(Cc1ccc(Cl)cc1)N1C(=O)CCCC1=O,inactive
18,O=C(CNC(=O)C1CCCCC1)NC1=NCCS1,inactive
19,Cc1noc(/C=C/c2ccco2)c1S(=O)(=O)N1CCC(C(=O)N2CCc3ccccc3C2)CC1,inactive
20,Cc1ccc([C@@H]2CC=C(C(=O)O)[C@H](c3cccc(Cl)c3)N2S(=O)(=O)c2ccc(C)cc2)cc1,inactive
